# Out of some 290,000 compounds screened, about 3,000 (1%) were called active. The sample holds actives, similar compounds and a random draw of the others, so the mix is not that of the screen. Rule as the data show it: active = inhibition mostly above about 36% (no sharp cut-off); inactive = mostly below about 34%.
# Assay: NOD1 signaling inhibitors, primary screen, cell-based, luminescence, uHTS (AID 1578);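 also: HEK-293T reporter cells stimulated with the NOD1 agonist gamma-tri-DAP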
# Conditions: NOD1-driven NF-kB luciferase reporter cells, at 4 µM, active compounds read high
row,Structure (SMILES),inhibition
1,CC(C)=CCN1CCN(C/C(Cl)=C/c2ccccc2)CC1CCO (stereo unspecified),1.6% (inactive)
2,O=C1c2ccccc2C2=Nc3ccccc3SC(c3cccc(F)c3)C12 (stereo unspecified),49.7% (inactive)
3,CSc1ccc(C(=O)C2CCCN(C(=O)CN3CCOC3=O)C2)cc1 (stereo unspecified),-29.8% (inactive)
4,CCN(CC)c1ccc(/C=N/Nc2nc3ccccc3[nH]2)c(O)c1,11.9% (inactive)
5,Cc1cccc(C(=O)Nc2ccc(C(=O)Nc3ccc(O)cc3)cc2)c1,-22.1% (inactive)
6,Nc1ccc(-c2ncc(-c3ccccc3)o2)cc1,46.7% (active)
7,N/C(=N\OC(=O)c1ccc([N+](=O)[O-])cc1Cl)c1ccccn1,45.8% (inactive)
8,Cc1ccc(N(CCC#N)C(=O)CSc2ccc3c(c2)OCCO3)cc1,3.9% (inactive)
9,O=C(CNc1ccc2ccccc2c1)N/N=C/c1ccc([N+](=O)[O-])o1,-5% (inactive)
10,CC(C)COc1ccc(/C(O)=C2/C(=O)C(=O)N(CCN(C)C)C2c2ccncc2)cc1 (stereo unspecified),-0.8% (inactive)
11,CCN(CC(=O)NCc1ccc(F)cc1)CC(=O)NC1CCCC1,-35.5% (inactive)
12,Cc1ccc(O)c(Nc2ncnc3ccc([N+](=O)[O-])cc23)c1,28.1% (inactive)
13,O=S(=O)(O)c1cccc2c(N=Nc3ccc(O)c4ncccc34)cccc12,25.1% (inactive)
14,CC(C)=CC1C=C(C)C(C)C2C(=O)NNC(=O)C12 (stereo unspecified),10.4% (inactive)
15,Cc1cccc(NC(=S)N/N=C/c2cccn2Cc2ccc(F)cc2)c1,23.3% (inactive)
16,O=C(O)c1ccc(Nc2nc3c(s2)CCCC3)cc1,69.2% (active)
17,O=C(O)c1ccccc1C(=O)Nc1cccc([N+](=O)[O-])c1,-0.9% (inactive)
18,COCCNC(=O)C(c1ccc(C)o1)N(C(=O)C(=O)NC1CCCCC1)c1ccc(F)cc1 (stereo unspecified),-37.3% (inactive)
19,O=C(O)c1ccccc1-n1cccc1C(=O)O,-9.5% (inactive)
20,C=CCn1c(C)cc(C2=NNC(=NC(C)(C)C)SC2)c1C,65% (inactive)
21,O=C1N=C2N(CCN3CCCCC3)c3ccccc3N2/C1=C\c1ccc([N+](=O)[O-])o1,84.9% (active)

row,Structure (SMILES),inhibition
1,COc1ccc(/C=C2\COc3ccccc3C2=O)c(OC)c1,-27.3% (inactive)
2,COc1ccc(/C=C/c2c(-c3ccc(OC)cc3)oc3ccc(-c4ccc(OC)cc4)cc23)cc1,-16.5% (inactive)
3,COc1ccccc1N(C)S(=O)(=O)c1ccc(Cl)c(C(=O)NCCCN2CCOCC2)c1,-22.8% (inactive)
4,Cc1ccc(C(=O)CSc2nnc3ccccn23)c(C)c1,18.8% (inactive)
5,O=S(=O)(/N=C(/Nc1cc(N2CCOCC2)ncn1)c1ccccc1)c1ccccc1,0.2% (inactive)
6,O=c1o[nH]c(-c2ccccc2)c1N=Nc1c(F)cccc1Cl,37% (active)
7,CC(=O)c1csc(Nc2ccccc2Cl)n1,-3% (inactive)
8,CC1C(=O)N(Cc2ccc(F)cc2)c2ccccc2N1C(=O)c1c(F)cccc1F (stereo unspecified),43.5% (active)
9,CC(C)N1C(=O)S/C(=C/c2ccc(Sc3nc4ccccc4[nH]3)o2)C1=O,50.1% (inactive)
10,Cc1cc(C)n2nc(N)c(N=Nc3ccc4c(c3)OCO4)c2n1,22.6% (inactive)
11,COC(CN(C(=O)CCl)C(C(=O)NC1CCCCC1)c1ccc(C)cc1)OC (stereo unspecified),68.9% (inactive)
12,O=[N+]([O-])c1cccc(NC(=S)Nc2nc(-c3ccccc3Cl)cs2)c1,88.1% (active)
13,Cc1[nH]n(-c2cccc3ccccc23)c(=O)c1/C=N/NC(=O)c1cccc([N+](=O)[O-])c1,-8.2% (inactive)
14,CCOc1ccc(N(C(=O)/C=C/C(=O)Nc2cc(C)on2)C(C(=O)NC2CCCC2)c2ccccc2C)cc1 (stereo unspecified),52.5% (inactive)
15,Cc1c(O)ccc2c(CC(=O)N[C@@H](Cc3c[nH]c4ccccc34)C(=O)O)cc(=O)oc12,-0.1% (inactive)
16,CC1CC2(CCCC2)Nc2ccc(F)cc21 (stereo unspecified),-2% (inactive)
17,Cc1ccsc1/C=N/n1cnnc1,-5.7% (inactive)
18,CC(C)(C)c1nnc(N/N=C/c2cc(Br)ccc2O)n(N)c1=O,68.7% (active)
19,COC(=O)c1ccc(NC(=O)CCN2C(=O)CSC2=O)cc1,-44.1% (inactive)
20,COc1cccc(N=Nc2ccc3ccccc3c2O)c1,-81.3% (inactive)
21,O=C(CSc1nnnn1-c1ccccc1)Nc1ccccc1,-15.6% (inactive)

row,Structure (SMILES),inhibition
1,COc1cc(/C=C2/SC(=S)N(CC(=O)NC(C)(C)C)C2=O)cc(OC)c1OC,2.3% (inactive)
2,CN(c1ncnc(N)c1[N+](=O)[O-])C1CCCCC1,80.2% (active)
3,CC(O)CNc1ncnc2cc(-c3ccc(F)cc3)sc12 (stereo unspecified),-11.1% (inactive)
4,Cc1nc([N+](=O)[O-])cn1CC(O)c1ccc(-c2ccccc2)cc1 (stereo unspecified),-8.6% (inactive)
5,Cc1ccc(S(=O)(=O)N2CCN(C(=O)c3sccc3-c3ccccc3)CC2)cc1,-24.8% (inactive)
6,O=C(Cc1ccc(F)cc1)Nc1nccs1,-24.2% (inactive)
7,CC(C)CCNC(=S)Nc1ccc(Br)cc1,-18.8% (inactive)
8,O=C(Nc1ccc(NC(=O)c2ccc(Cl)c(S(=O)(=O)N3CCOCC3)c2)cc1)c1ccccc1,-18.3% (inactive)
9,Cc1nnc(SCc2cn3ccsc3n2)n(N)c1=O,8.4% (inactive)
10,CCOc1ccc(N2C(=O)CC(/C=C3/N(C)c4ccccc4C3(C)C)C2=O)cc1 (stereo unspecified),-9.6% (inactive)
11,CCCCc1ccc(NC(=O)C(=O)NCCN2CCN(Cc3ccc([N+](=O)[O-])cc3)CC2)cc1,34.7% (active)
12,Cc1oc(-c2ccccc2Cl)nc1CSCC(=O)O,-4.9% (inactive)
13,COC(=O)C1=C(C)NC(C)=C(C(=O)OC)C1c1ccco1,-5.8% (inactive)
14,COC(=O)Cc1ccc(NC(=O)c2ccc(C)c(C)c2)cc1,-39.1% (inactive)
15,O=C(Nc1nc2cc3c(cc2s1)OCCO3)c1cccc(S(=O)(=O)N2CCOCC2)c1,5.8% (inactive)
16,O=C(COC(=O)COc1ccccc1Cl)Nc1ccccc1OC(F)F,-10.4% (inactive)
17,CC(C)(C)c1nnc(N/N=C/c2ccc(Br)cc2)n(N)c1=O,-33.2% (inactive)
18,CCOc1ccc(CC2NCCc3cc(OCC)c(OCC)cc32)cc1OCC (stereo unspecified),-27.9% (inactive)
19,CC(=O)c1cccc(OCC(O)CNCC2CCCCC2)c1 (stereo unspecified),-5.6% (inactive)

# Reference: PubChem BioAssay AID1578 (Sanford-Burnham Center for Chemical Genomics, 2009)
